Our source for the inhibition values is PubChem BioAssay AID624330 (Southern Research Specialized Biocontainment Screening …, 2012).

In all, about 340,000 compounds went through this assay and about 2,100 (0.62%) were called active. These entries were drawn from the full list. Potency and affinity values are given separately. A number with no mark means an inactive call.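 The calls were made as follows: active = first-screen hits whose inhibition reached a set limit at any dose in the follow-up dose series; inconclusive = inhibition above the set first-screen limit but never retested; inactive = the rest.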

In this test the target is Rac GTPase-activating protein 1 (Homo sapiens) (UniProt Q9H0H5). As to the kind of experiment: MgcRacGAP GTPase-activating activity inhibitors, confirmation, biochemical, ADP Hunter fluorescence, primary and confirmatory (AID 624330).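 Also: fluorescence reports GDP produced by GAP-driven GTP hydrolysis.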 The note with it: MgcRacGAP-stimulated Rac1 GTP hydrolysis, at 30 µM, active compounds read high, GST-tagged Rac1 F28L mutant substrate.
Sequence of Rac GTPase-activating protein 1 (Homo sapiens) (Q9H0H5 whole entry, looked up): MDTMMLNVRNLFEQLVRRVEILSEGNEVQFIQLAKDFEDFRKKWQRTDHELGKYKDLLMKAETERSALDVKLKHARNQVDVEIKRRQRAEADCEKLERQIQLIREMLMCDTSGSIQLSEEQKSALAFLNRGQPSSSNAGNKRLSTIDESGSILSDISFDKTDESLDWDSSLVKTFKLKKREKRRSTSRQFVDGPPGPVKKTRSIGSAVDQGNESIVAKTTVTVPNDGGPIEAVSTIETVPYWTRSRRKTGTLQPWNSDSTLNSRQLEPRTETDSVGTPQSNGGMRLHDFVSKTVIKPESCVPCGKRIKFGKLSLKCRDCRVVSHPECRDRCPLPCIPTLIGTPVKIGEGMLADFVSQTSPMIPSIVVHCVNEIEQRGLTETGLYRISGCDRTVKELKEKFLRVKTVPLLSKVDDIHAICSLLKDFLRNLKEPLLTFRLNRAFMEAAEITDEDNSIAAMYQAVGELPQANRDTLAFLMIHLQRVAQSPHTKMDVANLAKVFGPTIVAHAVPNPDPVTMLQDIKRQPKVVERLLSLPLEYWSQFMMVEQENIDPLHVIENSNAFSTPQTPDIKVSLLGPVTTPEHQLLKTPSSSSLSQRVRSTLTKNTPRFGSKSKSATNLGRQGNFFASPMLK
In the case of `Cc1[nH]c(=O)[nH]c(=O)c1S(=O)(=O)N1CCCC(C(=O)NCc2ccco2)C1` (configuration not stated), the inhibition was 4.98%.

For `COc1cc(/C=N/Nc2nc3ccccc3s2)cc([N+](=O)[O-])c1O`, the inhibition is 8.67%.

On to `COc1cc(/C=N/Nc2nc3ccccc3s2)ccc1OC(=O)c1ccccc1F`, for which the inhibition was 4.55%.

With `COc1ccc(C=NNc2nc3ccccc3s2)cc1`, the inhibition was 2.73%.

Consider `COc1cc(OC)cc(C(=O)Oc2ccc(/C=N/Nc3nc4ccccc4s3)cc2OC)c1`, for which the inhibition is 12.4%.

With `Oc1ccccc1C=NNc1nc2ccccc2s1`, the inhibition is 4.1%.

As to `Brc1csc(/C=N/Nc2nc3ccccc3s2)c1`, the inhibition was 8.54%.

On to `COc1ccc(OC)c(C(=O)COC(=O)c2ccc(C)o2)c1`, for which the inhibition is 13%.

Turning to `Cc1ccc2c(c1)C1CC(C)(O2)N(c2cccc(C(=O)NC3CCN(Cc4ccccc4)CC3)c2)C(=O)N1` (configuration not stated), the inhibition is 3.74%.

For `O=C(CSc1ncnc2sc3c(c12)CCCC3)NC1CCS(=O)(=O)C1` (configuration not stated), the inhibition was 12.7%.

Turning to `CCN(CC(=O)Nc1ccc(S(=O)(=O)N2CCCC2)cc1)Cc1ccccc1`, the inhibition is 1.79%.

Take `Cc1ccc(C)c(-n2cc(CNCCc3cnccn3)c(-c3ccccc3)n2)c1`: the inhibition was 12.1%.

Regarding `Cc1cc(OC(C)C(=O)NCc2ccccn2)c2c(C)cc(=O)oc2c1` (configuration not stated), the inhibition is 0.55%.

Regarding `CC(=O)Nc1ccc2ccc3cccc4ccc1c2c34`, the inhibition is 6.5%.

`CC(=O)Nc1cccc2ccc(O)cc12`: the inhibition was -6.95%.

Regarding `c1ccc(-c2ncc3ccccn23)cc1`, the inhibition is 12%.

As to `COc1cc(OC)cc(-c2ncc3ccccn23)c1`, the inhibition was 29.5%.

Take `Clc1ccc(-c2ncc3ccccn23)cc1`: the inhibition was 6.65%.

In the case of `Brc1ccc(-c2ncc3ccccn23)cc1`, the inhibition was 14.6%.

As to `COc1ccc(-c2ncc3ccccn23)cc1`, the inhibition was 14.9%.

Turning to `Fc1ccc(-c2ncc3ccccn23)cc1`, the inhibition is -4.81%.

For the compound `CCN(CC)C(=O)[C@H]1CC(CC(=O)NC(C)(C)C)C(=O)N2CCc3c([nH]c4ccccc34)[C@]12C` (some centres not stated), the inhibition was 6.38%.

As to `O=C(Nc1ccon1)Nc1ccc(Cl)cc1Cl`, the inhibition is 2.26%.

Take `Cc1ccc(-c2nc3ncccc3o2)cc1NC(=O)CC(C)C`: the inhibition was 4.77%.

`CC(NC(=O)NC1CCCCC1)C(c1cccs1)N1CCN(C)CC1` (configuration not stated): the inhibition was 1.37%.

On to `COc1ccc(CNC(=O)Cn2cc([N+](=O)[O-])nc2C)cc1`, for which the inhibition is 2.29%.

For `O=C(O)CCC(=O)N1CCN(c2ncccn2)CC1`, the inhibition was 1.98%.

For the compound `O=C(CN1C(=O)C2CCCCC2C1=O)N1CCN(c2ncccn2)CC1` (configuration not stated), the inhibition is 5.06%.

On to `COc1ccc2c(C)cc(=O)sc2c1`, for which the inhibition is 5.61%.

As to `O=C(Nc1cccc(NC(=O)c2ccccc2)n1)c1ccccc1`, the inhibition was 8.99%.

Consider `Cc1cc(NC(=O)CN2CCCCC2)no1`, for which the inhibition was 22.2%.

Turning to `Cc1cc(NC(=O)CN2CCCCCCC2)no1`, the inhibition is 18%.

For the compound `CCN1CCN(CC(=O)Nc2cc(C)on2)CC1`, the inhibition is 29.4%.

Take `O=C(CN1CCCCC1)Nc1ccc(S(=O)(=O)NC2CCCCC2)cc1`: the inhibition is 5.84%.

Take `Cc1cc(NC(=O)CN2CCCC(C)C2)no1` (configuration not stated): the inhibition is 20.7%.

For the compound `CC1CCN(CC(=O)Nc2ccc(S(=O)(=O)N3CCC(C)CC3)cc2)CC1`, the inhibition is 23%.

As to `COc1ccc(S(=O)(=O)N2CCOCC2)cc1C(=O)N(C)CCOc1ccc(Cl)cc1`, the inhibition was 6.35%.

With `O=C1C2C3C=CC(O3)C2C(=O)N1Cc1ccncc1` (configuration not stated), the inhibition is 1.25%.

For the compound `CN(CC1COc2ccccc2O1)C(=O)c1ccc(Cl)c(S(=O)(=O)N2CCCCCC2)c1` (configuration not stated), the inhibition was 7.88%.

With `Cc1cc(NS(=O)(=O)c2ccc(Nc3nc(-c4ccc(C)c(C)c4)cs3)cc2)no1`, the inhibition was 12.2%.

`Nc1ccc(Nc2nc(-c3cc4ccccc4oc3=O)cs2)cc1`: the inhibition was 47.4%.

For `Oc1ccc(-c2csc(Nc3ccc4c(c3)OCO4)n2)c(O)c1`, the inhibition was 10.8%.

`NS(=O)(=O)c1ccc(Nc2nc(-c3ccc4ccccc4c3)cs2)cc1`: the inhibition was -0.69%.

Consider `COc1ccc(-c2csc(Nc3ccc(S(=O)(=O)Nc4cc(C)on4)cc3)n2)cc1`, for which the inhibition is 11.9%.

In the case of `CC(=O)Nc1ccc(-c2csc(Nc3ccc(S(N)(=O)=O)cc3)n2)cc1`, the inhibition is -2.9%.

With `CC(=O)Nc1ccc(Nc2nc(-c3cc4ccccc4oc3=O)cs2)cc1`, the inhibition is 4.39%.

As to `COc1ccc(-c2csc(Nc3ccc(S(N)(=O)=O)cc3)n2)cc1`, the inhibition is 15.2%.

Take `Cc1cc(=O)[nH]c(N/N=C/c2c(C)nn(-c3ccccc3)c2Cl)n1`: the inhibition was 0.59%.

Consider `CN=c1scc(-c2ccc(Cl)cc2)n1C`, for which the inhibition was 3.57%.

Turning to `CC(C(=O)OCC(=O)N1CCCCC1)N1C(=O)c2ccccc2C1=O` (configuration not stated), the inhibition is 2.6%.

Consider `CC1CCN(S(=O)(=O)c2cn(CC(=O)N3CCN(C)CC3)c(=O)c3ccccc23)CC1`, for which the inhibition was -14%.

`O=C(CSc1ccc(-c2cccc([N+](=O)[O-])c2)nn1)N1CCCCC1`: the inhibition was 9.68%.

With `CC(C)(C)S(=O)(=O)N1C[C@H]2CC/C=C\C/C(c3ccccc3)=C\2[C@@H]1CCO`, the inhibition was 2.11%.

Regarding `CC(C)c1ccc(NC(=O)COC(=O)C2CCCCC2)cc1`, the inhibition is 1.49%.

`O=C(NC1CCN(C(=O)N2c3ccccc3Sc3ccccc32)CC1)c1ccco1`: the inhibition was 1.56%.

`O=C(NC1CCN(C(=O)N2c3ccccc3Sc3ccccc32)CC1)c1ccccc1Cl`: the inhibition is 23.6%.

`CC1C(=O)C(C)C(c2cc(Cl)ccc2O)NC1c1cc(Cl)ccc1O` (configuration not stated): the inhibition was 6.05%.

Regarding `CCC[C@H]1CN(c2ccccc2)C(=O)[C@@H]1CC(=O)Nc1ccc(Br)cc1`, the inhibition was 13.1%.

In the case of `COc1ccccc1-n1c(=O)c2c3c(sc2n2c(SC(C)C)nnc12)CCC3`, the inhibition is 14.9%.

For `COc1ccccc1-n1c(=O)c2c3c(sc2n2c(SC)nnc12)CCC3`, the inhibition is 11.3%.

For `CCSc1nnc2n(-c3ccc(OC)cc3)c(=O)c3c4c(sc3n12)CCCC4`, the inhibition is -3.51%.

As for `COC(=O)CSc1nnc2n(-c3ccc(OC)cc3)c(=O)c3c4c(sc3n12)CCCCC4`, the inhibition is 7.39%.
